Screening results (PubChem BioAssay)
TWEAK Fn14 block: blocks TWEAK-Fn14 interaction in a reporter cell assay; TWEAK-stimulated Fn14 reporter cells, luciferase luminescence, 8 h; inhibition, % at 10 µM; 360,000 compounds, 2% hits; in the data active means inhibition above about 50%
HSF-1 act: increases HSF-1 driven luciferase reporter signal. activation, % at 9 µM. 300,000 compounds, 1.7% hits. AID 504408. NIH3T3-HGL HSF-1 luciferase reporter, MG132, 8 h; 100% = twice DMSO control signal;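 active means mean replicate activation of at least 50% with a set share of replicates each reaching 50%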
HSP90 refold inh: HSP90 refolding inhibition in rabbit reticulocyte lysate; 290,000 compounds, 0.91% hits; inhibition, % at 5.6 µM; AID 1789; luciferase refolding luminescence, 3 h;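 active means inhibition above the screen-wide mean plus 3 SD, computed separately per campaign, cut at about 16% in these data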;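 further: inhibitors lower the luminescence because luciferase stays unfolded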
HSF1 inhib: HSF1 inhibition; NIH3T3-HGL HSE-luciferase, MG132-induced, luminescence 8 h; hits give low values; activity change, negative = inhibition, % at 7.5 µM (by protocol); 300,000 compounds, 0.77% hits;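 active means more than half of replicate wells show activity change below -50%, luminescence cut by over half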;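 further: luciferase reports HSF-1 transcriptional activity via heat shock element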
LMP1 NFkB inh: Epstein-Barr LMP1 NF-kappaB reporter inhibition | LMP1-induced NF-kappaB luciferase reporter cells, luminescence | inhibition, % at 12.5 µM | 350,000 compounds, 0.69% hits | AID 504558; in the data active means inhibition above about 41%
TROY NFkB inh: inhibitors of TROY-dependent NF-kB signaling; Q293 LMP1-TROYcd NF-kB luciferase reporter, 4 h; inhibition, % at 10 µM; 360,000 compounds, 0.98% hits; AID 1347056;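 active means compounds whose plate-normalised and pattern-corrected inhibition of the luciferase reporter signal at the single screening dose is 50% or more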
Large screens that a line does not name were inactive. Sampled rows, rich in hits. Any-hit rate of the full collection: about 4.7%.

CC(C)(C)c1ccc(O)c(/C=N\O)c1	none
C/C(N)=C(/C#N)C(=O)CSc1cc(Cl)ccc1Cl	none
NC(N)=NC1=NC(=O)C(Cc2ccccc2)S1 (stereo not given)	none
CCOC(=O)c1c(C)[nH]c(C2=NNC(=Nc3ccccc3OC)SC2)c1C	TWEAK Fn14 block 51
COc1ccc(N2C(=O)/C(=C\c3ccco3)N=C2SCC(=O)NC(C)(C)C)cc1Cl	HSF-1 act inconclusive
COc1ccc(C(=O)COC(=O)c2cc(=O)c3ccccc3o2)c(OC)c1	none (no result: HSF-1 act, HSP90 refold inh, HSF1 inhib)
CCOc1cccc(-c2cnc3cccnn23)c1	none (no result: HSF-1 act, HSP90 refold inh, HSF1 inhib, LMP1 NFkB inh)
CC(=O)Nc1cccc(NC(=O)c2ccccc2Cl)c1	none (no result: HSF-1 act, HSP90 refold inh, HSF1 inhib, LMP1 NFkB inh)
Cc1cccc(C2NC(=O)c3ccccc3N2)c1 (stereo not given)	none (no result: HSF-1 act, HSP90 refold inh, HSF1 inhib)
O=C(Cc1ccc(Cl)cc1)NCC(=O)N1CCC2(CC1)NCCc1[nH]cnc12	none (no result: HSF-1 act, HSP90 refold inh, HSF1 inhib)
CN1C(=O)[C@H]2[C@@H](c3ccc(C(F)(F)F)cc3)N[C@]3(CCCN(CC4CCCCC4)C3=O)[C@H]2C1=O	none (no result: HSF-1 act, HSP90 refold inh, HSF1 inhib)
CC(=O)Nc1cc(-c2cccc(F)c2)cn2c(-c3ccc(F)cc3)cnc12	none (no result: HSF-1 act, HSP90 refold inh, HSF1 inhib, LMP1 NFkB inh)
CCOc1ccccc1NC(=O)C1CCCN1S(=O)(=O)c1ccc2c(c1)C(C)(C)C(=O)N2C (stereo not given)	none (no result: HSF-1 act, HSP90 refold inh, HSF1 inhib, LMP1 NFkB inh)
CCC(=O)NC(=S)Nc1ccccc1C(F)(F)F	LMP1 NFkB inh 73
O=C(NC1CCCCC1)N(c1ccccc1)c1nnc(-c2cccc([N+](=O)[O-])c2)s1	none (no result: HSF-1 act, HSP90 refold inh, HSF1 inhib)
COc1cc(C(=O)NNc2nc3cc4c(cc3s2)OCO4)cc(OC)c1OC	HSF-1 act 62.2
Cc1ccc2nc(-c3ccc4c(c3)OCCO4)cc(C(=O)O)c2c1	HSF-1 act 52
O=C(CSc1cccc2cccnc12)N1CCCC1	TWEAK Fn14 block 67, HSF-1 act 60
O=C(c1cccs1)N1C[C@@H](n2cc(-c3ccc(F)cc3)nn2)[C@H](O)C[C@@H]1c1ccccc1	none (no result: HSF-1 act, HSP90 refold inh, HSF1 inhib)
O=C(Nc1ccc(CN2CCOCC2)cc1)c1ccc(-c2ccc(Cl)cc2Cl)o1	none
O=C(NCc1cccnc1)c1ccc([N+](=O)[O-])o1	HSF-1 act 70
CCOc1ccc(C(=O)O/N=C(\N)c2ccccn2)cc1OCC	none
CC(=O)c1sc(NC(=O)CCS(=O)(=O)c2ccc(Cl)cc2)nc1C	none (no result: HSP90 refold inh)
Cc1nc2ccccn2c1-c1ccnn1S(=O)(=O)c1ccc(F)cc1	TWEAK Fn14 block 52, HSF1 inhib -67
O=C(Cn1nnc2ccccc21)c1ccc(Br)cc1	none
CN(Cc1ccccc1)C(=O)c1ccc(NC(=O)Cc2ccc(NC(=O)C3CCN(C(=O)CCc4ccccc4)CC3)cc2)cc1	none (no result: HSF-1 act, HSP90 refold inh, HSF1 inhib)
Cc1cccc(C)c1-n1nnnc1C1(C)CCC(=O)N1C1CC1 (stereo not given)	none (no result: HSF-1 act, HSP90 refold inh, HSF1 inhib, LMP1 NFkB inh)
C/C(=N\N1CCN(C2c3ccccc3-c3ccccc32)CC1)c1cccnc1	none
CCOC(=O)c1c(NC(=O)CSC(=S)N(C)C)sc(C)c1C	HSF-1 act 85
COc1ccc(C(=O)Sc2ccc(Cl)cc2)cc1OC	TWEAK Fn14 block 57
N#CCc1c(C#N)c(N)nc(N2CCN(S(=O)(=O)c3ccccc3)CC2)c1C#N	HSF-1 act 86
COC(=O)[C@]12CCCCC=C1N(CCC1=CCCCC1)C(=O)[C@H](CC(=O)NCCCN1CCCC1=O)C2	none (no result: HSF-1 act, HSP90 refold inh, HSF1 inhib, LMP1 NFkB inh)
O=C(Oc1ccc(-c2cnc3ccccc3n2)cc1)c1cc([N+](=O)[O-])ccc1Cl	HSF-1 act 80
O=C(Nc1ccc2ccccc2c1)c1ccccc1[N+](=O)[O-]	none (no result: HSF-1 act, HSP90 refold inh, HSF1 inhib)
CC(=O)NC(C)(c1ccccc1)c1nc(-c2cnc3ccccc3c2)cs1 (stereo not given)	none (no result: HSF-1 act, HSP90 refold inh, HSF1 inhib, LMP1 NFkB inh)
Cc1cc(OCC(=O)Nc2c(C(C)C)cccc2C(C)C)no1	none (no result: HSF-1 act, HSP90 refold inh, HSF1 inhib)
Cc1cnc(NC(=O)Nc2ccc(Cl)cc2)s1	HSF-1 act 273.6
O=C(c1cc(Cl)ccc1Cl)N1CCN(Cc2ccccc2)CC1	none
O=C(NC1(Cc2ccccc2)CCN(Cc2ccc(-c3ccccc3)cc2)C1=O)c1ccccc1 (stereo not given)	TWEAK Fn14 block 59, TROY NFkB inh 62 (no result: HSF-1 act, HSP90 refold inh, HSF1 inhib)
C=CCC(Nc1ccccc1)c1ccc(OC)c(OC)c1 (stereo not given)	HSF1 inhib -63 (no result: TWEAK Fn14 block, LMP1 NFkB inh, TROY NFkB inh)
S=c1nc(C2COc3ccccc3O2)[nH][nH]1 (stereo not given)	none
c1nc(NCc2ccc3c(c2)OCO3)c2cc(-c3ccoc3)ccc2n1	TWEAK Fn14 block 83, LMP1 NFkB inh 49 (no result: HSF-1 act, HSP90 refold inh, HSF1 inhib)
COCCCn1cc(CN2CC(N3CCN(CCO)CC3)CS2(=O)=O)nn1 (stereo not given)	none (no result: HSF-1 act, HSP90 refold inh, HSF1 inhib, LMP1 NFkB inh)
CCOc1cc(/C=N\NC(=O)c2ccc(NC(=O)C(C)(C)C)cc2)ccc1OC(=O)c1cccc(C)c1	TWEAK Fn14 block 86.1, TROY NFkB inh 53.0
O=C1c2ccccc2C(=O)N1CC(O)Cn1nnc2ccccc21 (stereo not given)	none
O=C(CCCO)NC1Cc2ccccc2C1	TWEAK Fn14 block 60
O=C(NCC1CCCO1)c1cccc2c1C(=O)c1ccc(N3CCC(Cc4ccccc4)CC3)cc1S2(=O)=O (stereo not given)	TWEAK Fn14 block 89.8, TROY NFkB inh 55.8 (no result: HSF-1 act, HSP90 refold inh, HSF1 inhib)
COC(=O)N1CCCCC1c1cc(C(=O)NCc2ccccc2)no1 (stereo not given)	none (no result: HSF-1 act, HSP90 refold inh, HSF1 inhib, LMP1 NFkB inh)
CC(C)Cn1c(C(C)C)nc([N+](=O)[O-])c1S(=O)(=O)c1ccc(F)cc1	TWEAK Fn14 block 50
Cc1ccc(Nc2nc(-c3ccccc3)c(CC(=O)O)s2)cc1	HSF-1 act 63
O=C(c1ccco1)N1N=C(c2cccs2)CC1c1ccccc1O (stereo not given)	none
CC(C)CC1C(=O)N(Cc2cn(Cc3ccco3)nn2)CCS(=O)(=O)N1Cc1ccc(-c2ccc(F)cc2)cc1 (stereo not given)	none (no result: HSF-1 act, HSP90 refold inh, HSF1 inhib)
CC(=O)Nc1cc(-c2cccc(NS(C)(=O)=O)c2)cn2c(-c3ccc(F)c(Cl)c3)cnc12	TWEAK Fn14 block 92 (no result: HSF-1 act, HSP90 refold inh, HSF1 inhib, LMP1 NFkB inh)
COc1ccc(CCNC(=O)CSc2nc3c(c(=O)n(C)c(=O)n3C)n2C)cc1OC	none
OC(c1cc(F)cc(Cl)c1)c1ncc(-c2ccccc2Cl)[nH]1 (stereo not given)	none (no result: HSF-1 act, HSP90 refold inh, HSF1 inhib, LMP1 NFkB inh)
COc1ccc(C(=O)NCc2nnc(SCC(=O)N3CCC(C)CC3)o2)cc1OC	HSF1 inhib -67
O=C(NNC(=O)c1cc(-c2ccc(Cl)c(Cl)c2)nc2ccccc12)Nc1ccccc1	HSF-1 act 56
CCN(CC)c1ccc(NC(=S)NC(=O)c2ccco2)cc1	HSF-1 act 179.6
C=CCc1ccc(OCC(O)CO)c(OC)c1 (stereo not given)	HSF-1 act 71.4
O=C(Nc1cccc(S(=O)(=O)N2CCCCC2)c1)c1ccc([N+](=O)[O-])o1	HSF-1 act 73.5
